Screening data (PubChem BioAssay)
Shn3 inh set2: reduction of Shn3 3'UTR firefly luciferase signal, primary screen, Schnurri-3 inhibitor project, cell-based, Clone20 osteoblasts, set 2; Clone20 osteoblast Shn3 3'UTR firefly luciferase, 24 h; inhibition, % at 12.5 µM; 360,000 compounds, 0.52% hits;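 active means mean inhibition of at least 75% with every replicate also reaching 75%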;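 further: 0% = median of neutral control wells and 100% = pilot-screen positive control compound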
EWS-Fli block: EWS/Fli-driven NR0B1 reporter inhibitors, primary screen, A673 cells, NR0B1 luciferase, luminescence, MLPCN library; 350,000 compounds, 0.67% hits; inhibition, % at 12.6 µM; AID 651661, 2012; viability-normalised;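 active means mean inhibition of at least 50% after viability correction, with every replicate also passing that limit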;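 further: firefly luciferase signal divided by Alamar Blue viability fluorescence both relative to DMSO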
ABHD5-PLIN5 inh: ABHD5-PLIN5 interaction inhibitors, primary screen, cell lysate, split luciferase complementation, luminescence; Perilipin-5 (Homo sapiens) + 1-acylglycerol-3-phosphate O-acyltransferase ABHD5 (Homo …; Split G. princeps luciferase complementation, 4 h; inhibition, % at 4 µM; 360,000 compounds, 0.78% hits; AID 602281, 2012;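 active means inhibition above the mean inhibition across every tested compound plus 3 SD, cut at about 22% in these data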;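 further: 0% = DMSO only wells and the 100% control is not disclosed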
Target sequence (Q00G26 whole entry, looked up): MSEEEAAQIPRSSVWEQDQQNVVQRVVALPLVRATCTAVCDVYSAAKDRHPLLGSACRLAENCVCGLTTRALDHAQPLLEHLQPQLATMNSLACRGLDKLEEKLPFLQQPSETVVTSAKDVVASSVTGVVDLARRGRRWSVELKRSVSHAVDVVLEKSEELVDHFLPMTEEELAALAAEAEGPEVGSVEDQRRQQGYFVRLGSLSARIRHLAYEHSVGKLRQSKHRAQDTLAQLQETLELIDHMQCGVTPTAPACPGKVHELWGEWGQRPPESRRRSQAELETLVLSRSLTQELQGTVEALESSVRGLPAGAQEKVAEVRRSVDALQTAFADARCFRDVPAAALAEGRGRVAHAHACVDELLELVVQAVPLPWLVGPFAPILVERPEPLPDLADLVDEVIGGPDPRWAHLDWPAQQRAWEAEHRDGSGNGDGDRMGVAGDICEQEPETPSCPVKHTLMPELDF
Target sequence (Q8WTS1 whole entry, looked up): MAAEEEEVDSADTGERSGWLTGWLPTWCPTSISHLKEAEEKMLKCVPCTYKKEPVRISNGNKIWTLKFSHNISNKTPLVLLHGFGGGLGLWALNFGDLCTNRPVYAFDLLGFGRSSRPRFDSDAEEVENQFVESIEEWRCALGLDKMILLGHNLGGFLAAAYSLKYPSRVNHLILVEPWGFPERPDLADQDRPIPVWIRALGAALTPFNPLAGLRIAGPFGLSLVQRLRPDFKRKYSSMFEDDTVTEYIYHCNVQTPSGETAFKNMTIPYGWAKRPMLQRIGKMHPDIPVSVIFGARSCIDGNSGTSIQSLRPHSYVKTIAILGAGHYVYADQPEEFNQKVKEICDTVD
MITF TRPM1 inh: inhibitors of MITF-dependent TRPM1 promoter reporter, primary screen, cell-based, SK-MEL-5, single point, luciferase; 330,000 compounds, 0.83% hits; inhibition, % at 12.5 µM; SK-MEL-5 TRPM1 promoter luciferase, 24 h; AID 488899, 2010;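 active means mean inhibition across replicates of 60% or more, whatever share of single replicates reaches that level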
PAX8 reporter: inhibitors of PAX8-driven TPO luciferase reporter, primary screen, RMG-I cells, single concentration | 360,000 compounds, 1.2% hits | inhibition, % at 12.6 µM | SteadyGlo, 24 h;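 active means mean replicate inhibition at least 60% with every replicate also reaching 60%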;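 further: luciferase light reporting Pax8 driven TPO promoter activity; plate controls were median of neutral control wells for no effect and mitoxantrone controls for full effect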
Peg3 prom inh: Peg3 promoter-driven luciferase inhibitors, primary screen, cell-based, HeLa, luciferase luminescence; HeLa PEG-Prom luciferase reporter, overnight; inhibition, % at 20 µM; 360,000 compounds, 1.7% hits;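 active means inhibition of at least 50% at 20 µM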
An asterisk follows results filed as active; ? = inconclusive; · = no result given. A selection: hits, their analogues and other compounds. The true share with any hit is near 3%.

SMILES | Shn3 inh set2 | EWS-Fli block | ABHD5-PLIN5 inh | MITF TRPM1 inh | PAX8 reporter | Peg3 prom inh
Cc1ccc(S(=O)(=O)N(C)C[C@H]2OCCCC[C@@H](C)Oc3ccc(N(C)C)cc3C(=O)N([C@H](C)CO)C[C@H]2C)cc1 | · | 7 | · | · | 47 | ·
CCOC(=O)CNC(=O)C1(c2ccccc2)CCCC1 | 8 | · | 2 | -4 | · | 7
CCCNC(=O)N1CC2(CCN(Cc3ccccn3)CC2)c2c(n(C)c3cc(OC)ccc23)[C@@H]1CO | · | -5 | · | · | · | ·
C[C@H](CO)N1C[C@H](C)[C@H](CN(C)C(=O)c2ccc3c(c2)OCO3)Oc2cc(C#Cc3ccccc3F)ccc2S1(=O)=O | · | 19 | · | · | 56 | ·
COc1ccc2c3c(n(C)c2c1)[C@H](CO)N(Cc1ccc2c(c1)OCO2)CC31CN(C(=O)c2ccc3c(c2)OCO3)C1 | · | -9 | · | · | · | ·
COc1ccc(-c2cn(CC[C@@H]3CC[C@@H](NC(=O)Cc4ccccn4)[C@H](CO)O3)nn2)cc1 | · | -6 | · | · | -28 | ·
O=C1c2ccccc2C(=O)c2c1cccc2-n1nnc2ccccc21 | 10 | 14 | -7 | -1 | -2 | 4
CC(C)c1ccc(S(=O)(=O)c2cc3cc(Br)ccc3oc2=O)cc1 | 17 | · | 5 | 2 | -4 | 88*
Cc1ccc(C(=O)Nc2c(C)n(C)n(-c3ccccc3)c2=O)cc1 | -8 | -3 | -2 | 6 | -3 | 7
COc1cc(/C=C/C(=O)OCC(=O)N2c3ccccc3NC(=O)C2(C)C)cc(OC)c1OC | 3 | 12 | -2 | -8 | 13 | 65*
c1ccc(OCCSc2nnc3sc4ccccc4n23)cc1 | 22 | 60* | -5 | 32 | · | 47
COc1ccc(C(=O)OCC(=O)N2CCCCC2)cc1[N+](=O)[O-] | -8 | -4 | 3 | -5 | 8 | -4
Cc1cc(C(=O)Cn2ncc(Cl)c(Cl)c2=O)c(C)n1CC(F)(F)F | 23 | 17 | 12 | 43 | 2 | 100*
COc1ccc([Si](C)(C)[C@@H]2[C@@H](CCn3cc(CCO)nn3)O[C@]3(C(=O)N(Cc4ccc(N5CCOC5=O)cc4)c4ccccc43)[C@H]2C)cc1 | · | 35 | · | · | · | ·
O=C(Nc1ccc(S(=O)(=O)N2CCN(Cc3ccccc3)CC2)cc1)c1cnccn1 | 82* | · | -3 | 19 | · | 5
C/C=C/c1ccc([C@H]2[C@@H](CO)N3CCCCN(C(=O)C4CCCC4)C[C@@H]23)cc1 | · | 8 | · | · | 9 | ·
COc1cc(C2C3=C(Nc4ncnn42)c2ccccc2CC3)cc(OC)c1OC (stereo not drawn) | 11 | · | 5 | ? | 95* | -10
Cc1ccc(N(C(=O)c2cc3ccccc3oc2=O)C2C=CS(=O)(=O)C2)cc1 (stereo not drawn) | 2 | 11 | 3 | -11 | 77* | 14
O=[N+]([O-])/C=C/c1c(OCc2ccccc2)ccc2ccccc12 | · | · | 84* | 98* | · | 101*
COCCn1c(SCC(=O)Nc2sccc2C(N)=O)nc2cc(Cl)ccc2c1=O | 66 | · | 0 | 6 | · | 52*
C[C@@H]1CN([C@H](C)CO)C(=O)Cc2cc(NC(=O)NC3CCCCC3)ccc2O[C@H]1CN(C)Cc1ccc(-c2ccccc2)cc1 | · | 8 | · | · | 34 | ·
O=C(CN1CCOCC1)NCC[C@@H]1CC[C@@H](NC(=O)Nc2ccc(F)cc2)[C@@H](CO)O1 | · | 3 | · | · | 4 | ·
CC(C)NC(=O)N1Cc2cc(C(=O)NCC(F)(F)F)nc(-c3cccc(-c4cc5ccccc5o4)c3)c2[C@H]1CCO | · | · | · | · | 85* | ·
